Structures are written as SMILES. Among all 63,000 compounds or so, about 1,100 (1.7%) were called active. Many of the other results were omitted from the sample, so actives are more common in it than they were. Potency and affinity values are given separately. A number with no mark means an inactive call.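 The calls were made as follows: active = compounds whose percent cytotoxicity in the single-dose primary screen, scaled between solvent and toxic-drug controls, exceeds 50; inactive = the rest.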

This experiment in a line: viability loss of HPDE-C7K cells – cell-based, fluorescence, HTS, primary screen (AID 431).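 Also: 0% = DMSO solvent wells and 100% = doxorubicin-treated wells.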 The following applies: HPDE-C7K KRASV12 cells, Alamar Blue viability, 48 h; at 10 µM; stronger effect = higher value.
Turning to `Fc1ccc(-c2cc3nc(-c4ccccc4)cc(N4CCN(CCN5CCOCC5)CC4)n3n2)cc1`, the cytotoxicity is 44.9%.
Next, `CCn1c(SCC(=O)NCc2cccs2)nnc1-c1ccncc1`: -3.4%; `CCN(CC)CCNC(=O)C1CCC(=O)N(c2ccc(OC)cc2)C1c1ccc(F)cc1` (stereo unspecified): 5.4%; `Cn1cc(S(=O)(=O)CC(=O)N2CCc3ccccc32)c2ccccc21`: 26.9%.
With `CC1CCCN(C(=O)Cn2nnc(-c3cccnc3)n2)C1` (stereo unspecified), the cytotoxicity was 1%.
Next, `CCCn1c(=O)c(C(=O)Nc2nnc(CC)s2)c(O)c2ccccc21`: 14.3%.
Next, `COC(=O)C1=C(C)NC2=C(C(=O)c3ccccc32)C1c1ccc(-c2ccc(C(=O)O)cc2)o1` (stereo unspecified): 62.8% (active); `CCCc1cc(=O)[nH]c(SCC(=O)Nc2ccc(OC(F)F)cc2)n1`: -7.3%; `O=S1(=O)C=C(SCCN2CCCCC2)c2ccccc21`: 6.2%.
On to `CN(Cc1ccco1)C(=O)Cn1c(=O)oc2cc(S(=O)(=O)NCc3ccccc3)ccc21`, for which the cytotoxicity was 13.3%.
As for `COc1ccccc1C(c1nnnn1Cc1ccccc1)N1CCN(c2nc3ccccc3s2)CC1` (stereo unspecified), the figure is -13%; as for `CCN(CC)C(=O)c1sc(NC(=O)Cc2cccs2)c(C#N)c1C`, -10.4%; as for `CCCCCc1c(C)nc(Nc2nc(C)c3cc(OC)ccc3n2)[nH]c1=O`, 9.7%.
As for `CN1CCN(c2nc(N3CCN(CCO)CC3)nc3ccccc23)CC1`, the figure is 8.2%.
On to `CC1=C(C(=O)OCC2CCCO2)C(c2ccncc2)C2=C(CCCC2=O)N1` (stereo unspecified), for which the cytotoxicity is -3.4%.
As for `Cc1nc(Nc2ccccc2)[nH]c(=O)c1CCC(C)C`, the figure is -10.7%; as for `Clc1ccc(-c2nnc(-c3ccccc3Cl)o2)cc1`, 13.7%.
For the compound `CN(C)c1ccc(C(=O)Nc2nnc(-c3ccc(Cl)cc3)o2)cc1`, the cytotoxicity was 17.7%.
As for `Cc1ccc2nc3sc(C(=O)N4CCOCC4)c(N)c3cc2c1`, the figure is 5.9%.
Next, `COc1ccc(CCNS(=O)(=O)c2ccc3c(c2)OCCO3)cc1OC`: -28.8%; `COC(=O)c1sc(NC(=O)c2ccco2)nc1C`: -3.1%.
As for `CCCCC(=O)c1c(O)c2ccccc2oc1=O`, the figure is 17.2%; as for `COC(=O)c1ccc(C(=O)OC)c(NC(=O)Nc2ccc3c(c2)OCO3)c1`, -0.1%.
For `CCc1nc(Nc2ccc(N3CCN(C(C)=O)CC3)cc2)c2oc3ccccc3c2n1`, the cytotoxicity is 52.7% (active).
As for `CCOC(=O)CSC1=C(C#N)C(=O)NC(c2ccc(OC)c(OC)c2)S1` (stereo unspecified), the cytotoxicity was 70.5% (active).
As for `Cc1ccc(N)c(C(O)(C(F)(F)F)C(F)(F)F)c1`, the figure is -9.9%; as for `Oc1ccc2ccccc2c1C=NC12CN3CCN(CN(C3)C1)C2`, 0.4%.
Turning to `CCCOc1ccc(N2C(=O)C3ON(c4ccccc4)C(c4ccc(O)c(OC)c4)C3C2=O)cc1` (stereo unspecified), the cytotoxicity was 81.7% (active).
Next, `Nc1ccc(-n2c(N)c(C(=O)NCc3ccc4c(c3)OCO4)c3nc4ccccc4nc32)cc1`: 35.9%; `O=C(NCCc1ccc(Cl)cc1)C1CCN(S(=O)(=O)N2CCCC2)CC1`: -2.3%.
Take `CC(C)CC(=O)Nc1cccc(-c2cn3ccsc3n2)c1`: the cytotoxicity was 11.7%.
For `CC1(C)CC(=O)C2=C(C1)Nc1ccccc1NC2c1ccccn1` (stereo unspecified), the cytotoxicity was -20%.
Next, `c1coc(-c2nnc(SCc3cn4ccccc4n3)o2)c1`: -5.9%; `O=C(NCC(=O)N(Cc1ccccc1)C(C(=O)NC1CCCC1)c1ccco1)c1ccco1` (stereo unspecified): -6.1%.
In the case of `Cc1ccc(S(=O)(=O)Cn2nnnc2CN2CCCC3(CCCCC3)C2)cc1`, the cytotoxicity is 4.3%.
Next, `CCOC(=O)N1CCN(C(=O)c2ccccc2CCc2ccccc2)CC1`: 12.2%.
Consider `CCOC(=O)c1oc2c(C)c(O)ccc2c(=O)c1-c1nncn1-c1ccccc1`, for which the cytotoxicity was -6.3%.
`Oc1ccc(Nc2nc(NCC3CCCO3)c3ccccc3n2)cc1` (stereo unspecified): the cytotoxicity is 46.8%.
In the case of `COc1ccc(OC)c(Nc2nc(-c3sc(N)nc3C)cs2)c1`, the cytotoxicity is 37.6%.
Next, `CCOC(=O)c1cccc(NC(=O)CN(C)S(=O)(=O)c2cnc[nH]2)c1`: -9.7%; `COc1ccc(-c2nc(-c3cccs3)c(-c3cccs3)[nH]2)cc1O`: 76.5% (active).
Next, `CCOc1cc(N2CCOCC2)c(OCC)cc1NC(=O)Cc1ccc(OC)c(OC)c1`: -1.4%.
Next, `Cc1ccccc1S(=O)(=O)Cc1ccc(C(=O)NCCN2CCN(Cc3ccccc3)CC2)o1`: 3.7%.
In the case of `Cc1ccc2nc(-c3ccc(NC(=O)c4ccco4)cc3)[nH]c2c1`, the cytotoxicity was 14.5%.
For the compound `CC(=O)Oc1cccc2c1C(=O)c1c(OC(C)=O)cc(C(=O)O)cc1C2=O`, the cytotoxicity is 8.1%.
Next, `O=c1c(-c2ccccc2)coc2c(CN3CCCC3)c(O)ccc12`: -6.5%; `CCCc1nc(N2CCCC2)c(C#N)c2c1CCCC2`: 87.9% (active).
As for `O=C(COc1ccc2c(c1)OCO2)Nc1ccc2c(c1)oc1ccccc12`, the figure is 2.3%; as for `Cc1ccccc1S(=O)(=O)Cc1ccc(C(=O)N2CCN(c3cccc(C)c3C)CC2)o1`, 73.9% (active).
With `Cc1cccc(-c2c3c(=O)n(C)c(=O)n(C)c3cn2C(C)C)c1`, the cytotoxicity was -5.2%.
Next, `COc1ccc(OC)c(NC(=O)c2cc(-c3ccc(C)cc3O)n[nH]2)c1`: -0.5%; `CCn1c2ccccc2c2cc(C3C(C#N)=C(C)NC(C)=C3C#N)ccc21`: 7.6%.
Next, `O=C(Nc1nnc(-c2cccs2)o1)c1cccc(Oc2ccccc2)c1`: 35.3%; `COC(=O)c1sccc1NC(=O)c1ccc(OC)cc1`: 13.2%.
Next, `Cc1oc(-c2ccc(F)cc2)cc1-c1nn2c(-c3ccco3)nnc2s1`: -11.2%; `Cc1sc2ncnc(SCC(=O)N3CCCC3)c2c1C`: -13.4%; `Cn1c(SCC(=O)NC(C)(C)C)nnc1-c1ccc(C(C)(C)C)cc1`: 8.1%.
In the case of `CCCSc1nnc(NC(=O)Nc2ccc(F)cc2)s1`, the cytotoxicity is 75.2% (active).
For the compound `CCOc1ccc(OCC)c(NC(=O)CN2CCN(c3cccc(C)c3C)CC2)c1`, the cytotoxicity is -0.1%.
With `COCc1[nH]nc2c1C(c1ccc(F)cc1F)C(C#N)=C(N)O2` (stereo unspecified), the cytotoxicity is -13.5%.
Regarding `CCCCCc1c(C)nc(NCc2ccccc2)[nH]c1=O`, the cytotoxicity was 2.9%.

For the origin of these results see PubChem BioAssay AID431 (Sanford-Burnham Center for Chemical Genomics, 2006).
